Results taken from PubChem BioAssay (NCI).
The panel holds about 83,000 compounds, 20% with a hit somewhere; the sample as a whole holds those more often.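 Single-concentration screen, 48 h exposure, 96-well plates. Endpoint: percent growth. Below 10 = active.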 Calls of active or inactive are those of the source.

Columns and labels:
Assay in all cases: NCI-60 one-dose screen, 48 h (100 = growth as untreated, 0 = no growth, -100 = all killed)
Details in all cases: 10 µM unless noted
NCI-H23 lung = test system: NCI-H23 lung
NCI-H226 lung = test system: NCI-H226 lung
NCI-H322M lung = test system: NCI-H322M lung
HOP-62 NSCLC = test system: HOP-62 NSCLC
NCI-H460 lung = test system: NCI-H460 lung
HOP-92 NSCLC = test system: HOP-92 NSCLC
NCI-H522 lung = test system: NCI-H522 lung
A549/ATCC NSCLC = test system: A549/ATCC NSCLC
786-0 renal = test system: 786-0 renal
COLO 205 colon = test system: COLO 205 colon
DU-145 prostate = test system: DU-145 prostate
K-562 leukemia = test system: K-562 leukemia
MDA-MB-231 breast = test system: MDA-MB-231 breast
RXF 393 renal = test system: RXF 393 renal
SF-268 CNS = test system: SF-268 CNS
SF-295 CNS = test system: SF-295 CNS
SF-539 CNS = test system: SF-539 CNS
UACC-257 melanoma = test system: UACC-257 melanoma
M14 melanoma = test system: M14 melanoma
MALME-3M melanoma = test system: MALME-3M melanoma

Measured: growth

S=c1[nH]nc2ccccn12
inactive: NCI-H23 lung 104% | NCI-H226 lung 122% | NCI-H322M lung 105% | HOP-62 NSCLC 102% | NCI-H460 lung 109% | HOP-92 NSCLC 100% | NCI-H522 lung 82.3% | A549/ATCC NSCLC 106% | 786-0 renal 112% | COLO 205 colon 118% | DU-145 prostate 114% | K-562 leukemia 92.6% | MDA-MB-231 breast 103% | RXF 393 renal 119% | SF-268 CNS 117% | SF-295 CNS 108% | SF-539 CNS 99.1% | UACC-257 melanoma 108% | M14 melanoma 108%

Oc1ccccc1/C=N\NC(=S)Nc1ccc(F)cc1
active: NCI-H460 lung 4.08% | M14 melanoma -30.4%
inactive: NCI-H23 lung 30.4% | NCI-H226 lung 25.7% | NCI-H322M lung 30.1% | HOP-62 NSCLC 36.5% | HOP-92 NSCLC 46.4% | NCI-H522 lung 21.4% | A549/ATCC NSCLC 22.1% | 786-0 renal 16.6% | COLO 205 colon 50.3% | DU-145 prostate 30.4% | K-562 leukemia 14.9% | MDA-MB-231 breast 49% | RXF 393 renal 20.1% | SF-268 CNS 27.8% | SF-295 CNS 11.6% | SF-539 CNS 23.9% | UACC-257 melanoma 15.4%

CC(=O)O[C@H]1CC[C@@]2(C)[C@@H](CC[C@@H]3[C@@H]2CC(=O)[C@@]2(C)[C@H]3C[C@@H](C3CCCC3=O)[C@@H]2C(C)=O)C1 (some centres not stated)
inactive: NCI-H23 lung 107% | NCI-H226 lung 112% | NCI-H322M lung 106% | HOP-62 NSCLC 100% | NCI-H460 lung 111% | HOP-92 NSCLC 93.1% | NCI-H522 lung 82.5% | A549/ATCC NSCLC 101% | 786-0 renal 105% | COLO 205 colon 116% | DU-145 prostate 117% | K-562 leukemia 105% | MDA-MB-231 breast 98.8% | RXF 393 renal 132% | SF-268 CNS 112% | SF-295 CNS 112% | SF-539 CNS 105% | UACC-257 melanoma 109% | M14 melanoma 97.8%

Cc1c(C)c2c(c(C)c1NC(=O)CCCCCCC(=O)O)CCC(C)(CCCC(C)CCCC(C)CCCC(C)C)O2 (configuration not stated)
inactive: NCI-H23 lung 85.7% | NCI-H226 lung 95.2% | NCI-H322M lung 91.7% | HOP-62 NSCLC 109% | NCI-H460 lung 69.7% | HOP-92 NSCLC 82% | NCI-H522 lung 52% | A549/ATCC NSCLC 20.4% | 786-0 renal 75.2% | COLO 205 colon 98.4% | DU-145 prostate 86.1% | K-562 leukemia 39.2% | MDA-MB-231 breast 101% | RXF 393 renal 98.9% | SF-268 CNS 78.3% | SF-295 CNS 71.4% | SF-539 CNS 89.9% | UACC-257 melanoma 95.2% | M14 melanoma 82.7%

C/C(=N\NC(=O)C(C)SC(C)C(=O)N/N=C(\C)c1cccnc1)c1cccnc1 (configuration not stated)
inactive: NCI-H23 lung 103% | NCI-H226 lung 106% | NCI-H322M lung 104% | HOP-62 NSCLC 106% | NCI-H460 lung 104% | HOP-92 NSCLC 114% | NCI-H522 lung 77.4% | A549/ATCC NSCLC 108% | 786-0 renal 115% | COLO 205 colon 107% | DU-145 prostate 111% | K-562 leukemia 91.9% | MDA-MB-231 breast 109% | RXF 393 renal 130% | SF-268 CNS 108% | SF-295 CNS 116% | SF-539 CNS 104% | UACC-257 melanoma 113% | M14 melanoma 111%

O=[N+]([O-])c1cccc(/C=N\Nc2ccccc2)c1
inactive: NCI-H23 lung 88.5% | NCI-H226 lung 70.1% | NCI-H322M lung 81.1% | HOP-62 NSCLC 84% | NCI-H460 lung 77.1% | HOP-92 NSCLC 66% | NCI-H522 lung 54.9% | A549/ATCC NSCLC 67.4% | 786-0 renal 74.4% | COLO 205 colon 85.4% | DU-145 prostate 80.2% | K-562 leukemia 16.6% | MDA-MB-231 breast 55.7% | RXF 393 renal 101% | SF-268 CNS 62.5% | SF-295 CNS 49.2% | SF-539 CNS 96.7% | UACC-257 melanoma 95.3% | M14 melanoma 33.7%

C(=C\c1c[nH]c2ccccc12)/c1ccc2ccccc2n1
inactive: NCI-H23 lung 91.3% | NCI-H226 lung 76.5% | NCI-H322M lung 77.5% | HOP-62 NSCLC 89.6% | NCI-H460 lung 79.7% | HOP-92 NSCLC 61.3% | NCI-H522 lung 53.8% | A549/ATCC NSCLC 63.3% | 786-0 renal 77.8% | COLO 205 colon 84.4% | DU-145 prostate 92.7% | K-562 leukemia 51.9% | MDA-MB-231 breast 56.4% | RXF 393 renal 92.1% | SF-268 CNS 71.4% | SF-295 CNS 81.4% | SF-539 CNS 87.9% | UACC-257 melanoma 90.2% | M14 melanoma 82.2%

Cc1ccc(-c2nc3ccc(Cl)cc3c(=O)n2N2C(=O)CSC2c2ccccc2Cl)cc1 (configuration not stated)
inactive: NCI-H23 lung 91.1% | NCI-H226 lung 86.6% | NCI-H322M lung 86.7% | NCI-H460 lung 48.5% | NCI-H522 lung 76.9% | A549/ATCC NSCLC 13.2% | 786-0 renal 70% | COLO 205 colon 66.6% | DU-145 prostate 73.1% | K-562 leukemia 93.4% | MALME-3M melanoma 65.8% | MDA-MB-231 breast 59.9% | RXF 393 renal 98.5% | SF-268 CNS 60.4% | SF-539 CNS 78.8% | M14 melanoma 71.4%
active: HOP-62 NSCLC 2.48% | HOP-92 NSCLC -4.8%

Oc1ccc(Nc2ccccc2)cc1
inactive: NCI-H23 lung 86% | NCI-H226 lung 92.6% | NCI-H322M lung 77.7% | HOP-62 NSCLC 104% | NCI-H460 lung 92.5% | HOP-92 NSCLC 119% | NCI-H522 lung 92.2% | A549/ATCC NSCLC 111% | 786-0 renal 97.8% | COLO 205 colon 109% | DU-145 prostate 94.6% | K-562 leukemia 79.6% | MALME-3M melanoma 70.7% | MDA-MB-231 breast 52.6% | SF-268 CNS 88.2% | SF-295 CNS 82% | SF-539 CNS 64.5% | UACC-257 melanoma 110% | M14 melanoma 104%

COC(c1ccccc1)(c1ccccc1)c1ccccc1
inactive: NCI-H23 lung 95.4% | NCI-H226 lung 101% | NCI-H322M lung 102% | HOP-62 NSCLC 106% | NCI-H460 lung 101% | HOP-92 NSCLC 147% | NCI-H522 lung 116% | A549/ATCC NSCLC 104% | 786-0 renal 93% | COLO 205 colon 123% | DU-145 prostate 108% | K-562 leukemia 109% | MALME-3M melanoma 95.4% | MDA-MB-231 breast 102% | SF-268 CNS 98.5% | SF-295 CNS 90.7% | SF-539 CNS 102% | UACC-257 melanoma 122% | M14 melanoma 136%

O=C(O)c1cccc2c1Cc1cc([N+](=O)[O-])ccc1-2
inactive: NCI-H23 lung 103% | NCI-H226 lung 100% | NCI-H322M lung 109% | HOP-62 NSCLC 105% | NCI-H460 lung 110% | HOP-92 NSCLC 82% | NCI-H522 lung 103% | A549/ATCC NSCLC 107% | 786-0 renal 108% | COLO 205 colon 107% | DU-145 prostate 109% | K-562 leukemia 108% | MDA-MB-231 breast 102% | RXF 393 renal 118% | SF-268 CNS 104% | SF-295 CNS 115% | SF-539 CNS 93% | UACC-257 melanoma 109% | M14 melanoma 110%

Cn1cc(-c2nc(-c3c[nH]c4ncccc34)cs2)c2cc(Br)ccc21
inactive: NCI-H23 lung 93.5% | NCI-H226 lung 95.7% | NCI-H322M lung 76.4% | HOP-62 NSCLC 109% | NCI-H460 lung 81.7% | HOP-92 NSCLC 89.1% | NCI-H522 lung 86.5% | A549/ATCC NSCLC 86.7% | 786-0 renal 80.6% | COLO 205 colon 106% | DU-145 prostate 73.2% | K-562 leukemia 59.5% | MDA-MB-231 breast 84.6% | RXF 393 renal 75.7% | SF-268 CNS 99.1% | SF-295 CNS 84.6% | SF-539 CNS 108% | UACC-257 melanoma 120% | M14 melanoma 75.5%

CCN(CC)CCCCCCNc1ccnc2cc(Cl)ccc12
active: COLO 205 colon 9.2%
inactive: NCI-H23 lung 83.4% | NCI-H226 lung 108% | NCI-H322M lung 96.2% | HOP-62 NSCLC 82.6% | NCI-H460 lung 92.9% | HOP-92 NSCLC 98.8% | NCI-H522 lung 125% | A549/ATCC NSCLC 96.2% | 786-0 renal 90.9% | DU-145 prostate 92.8% | K-562 leukemia 30.1% | MALME-3M melanoma 99.6% | MDA-MB-231 breast 51.8% | SF-268 CNS 77.4% | SF-295 CNS 97% | SF-539 CNS 52.5% | UACC-257 melanoma 102% | M14 melanoma 38%

COc1ccc(/C=C/C(=O)c2ccc([N+](=O)[O-])cc2)cc1
inactive: NCI-H23 lung 104% | NCI-H226 lung 102% | NCI-H322M lung 102% | HOP-62 NSCLC 104% | NCI-H460 lung 110% | HOP-92 NSCLC 87.7% | NCI-H522 lung 83.7% | A549/ATCC NSCLC 100% | 786-0 renal 94.7% | COLO 205 colon 114% | DU-145 prostate 109% | K-562 leukemia 101% | MDA-MB-231 breast 94.5% | RXF 393 renal 110% | SF-268 CNS 106% | SF-295 CNS 114% | SF-539 CNS 104% | UACC-257 melanoma 110% | M14 melanoma 106%

O=C(O)c1cccc2c1C(=O)N(c1ccc3c(c1)Cc1ccccc1-3)C2=O
inactive: NCI-H23 lung 122% | NCI-H226 lung 111% | NCI-H322M lung 111% | HOP-62 NSCLC 112% | NCI-H460 lung 117% | HOP-92 NSCLC 109% | NCI-H522 lung 92.3% | A549/ATCC NSCLC 98.6% | 786-0 renal 107% | COLO 205 colon 121% | DU-145 prostate 116% | K-562 leukemia 105% | MDA-MB-231 breast 113% | RXF 393 renal 110% | SF-268 CNS 117% | SF-295 CNS 121% | SF-539 CNS 110% | UACC-257 melanoma 109%

Clc1ccc2[nH]cc(-c3nc(-c4c[nH]c5ncccc45)cs3)c2c1
active: UACC-257 melanoma 9.88%
inactive: NCI-H23 lung 51.7% | NCI-H226 lung 63% | NCI-H322M lung 59.1% | HOP-62 NSCLC 54.1% | NCI-H460 lung 19% | HOP-92 NSCLC 43.5% | NCI-H522 lung 46.5% | A549/ATCC NSCLC 21.7% | 786-0 renal 27.6% | COLO 205 colon 18.3% | DU-145 prostate 42.1% | K-562 leukemia 13.1% | MDA-MB-231 breast 37.9% | RXF 393 renal 45.5% | SF-268 CNS 61.7% | SF-295 CNS 19.4% | SF-539 CNS 70.5% | M14 melanoma 20.1%
